# Only some compounds are listed: those with a hit (about 3.3% of all), similar ones and a draw of the others.
# MBD2 inh: blocks human MBD2 binding to methylated DNA. Q9UBB5. TR-FRET, MBD2 binding to methylated oligonucleotide. inhibition, % at 4.4 µM. actives 0.31% (n = 370,000); in the data active = inhibition above about 13%
# Target sequence (Q9UBB5 whole entry, looked up): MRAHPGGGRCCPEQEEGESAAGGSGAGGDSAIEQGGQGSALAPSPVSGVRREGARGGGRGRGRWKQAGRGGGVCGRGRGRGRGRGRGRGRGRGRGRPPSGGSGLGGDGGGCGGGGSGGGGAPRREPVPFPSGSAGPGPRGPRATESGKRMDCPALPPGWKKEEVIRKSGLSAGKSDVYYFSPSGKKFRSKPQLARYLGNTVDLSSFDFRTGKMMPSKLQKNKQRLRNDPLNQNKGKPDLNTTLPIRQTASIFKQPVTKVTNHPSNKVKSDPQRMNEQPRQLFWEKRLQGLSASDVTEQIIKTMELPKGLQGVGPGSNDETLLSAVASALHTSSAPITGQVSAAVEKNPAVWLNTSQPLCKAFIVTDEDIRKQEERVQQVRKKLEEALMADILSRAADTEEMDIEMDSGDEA
# PRMT1 inh: PRMT1 (human) inhibition, primary screen; recombinant PRMT1, activity-based probe fluorescence polarization; inhibition, % at 2.79 µM; actives 1.3% (n = 370,000); Q99873;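 active = inhibition above about 21% made by adding two undisclosed values, limit read from the data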
# PfM18AAP inh: PfM18AAP enzyme inhibition; inhibition, % at 7.35 µM; AID 1822; actives 1.2% (n = 290,000); recombinant PfM18AAP, H-Glu-NHMec fluorogenic cleavage;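 active = inhibition above the campaign mean inhibition over all tested compounds plus 3 SD, cut at about 28% in these data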;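 note: 0% = plate median of test compound wells and 100% = 2 mM ZnCl2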
# UHRF1 MBD2 ctr: blocks human UHRF1 binding to methylated DNA; inhibition, % at 4.4 µM; AID 687016; UHRF1 binding to methylated oligo, TR-FRET; actives 0.75% (n = 370,000); in the data active = inhibition above about 21%;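 note: UHRF1 SRA domain binding a hemimethylated CpG hairpin DNA probe; 0% = median of test compound wells and 100% = reference inhibitor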
# PfG6PD inh: PfG6PD (Plasmodium falciparum) enzyme inhibition; PfGluPho enzyme, NADPH resazurin-diaphorase fluorescence; inhibition, % at 20 µM; actives 0.78% (n = 350,000); AID 504690;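 active = inhibition reaching at least a set limit at 20 µM in the primary screen, cut at about 59% in these data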;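 note: 0% = DMSO wells with substrate and 100% = DMSO wells lacking glucose-6-phosphate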
# An asterisk follows results filed as active; / = no result given.
SMILES,MBD2 inh,PRMT1 inh,PfM18AAP inh,UHRF1 MBD2 ctr,PfG6PD inh
Nc1nc(N)c2cc(CNc3ccc(Cl)c(Cl)c3)ccc2n1,12,3,/,22*,36
Cc1cnc(C(=O)OCC(=O)NC2CCCCCC2)cn1,1,-2,3,22*,7
O=C(CSc1nnc(-c2cccc(Br)c2)o1)NCC1CCCO1 (stereo not drawn),-2,-3,/,1,6
O=C1c2cccc(Sc3ccccc3)c2C(=O)c2c(Sc3ccccc3)cccc21,10,2,3,24*,15
COC(=O)[C@]12C[C@H](CC(=O)NCc3ccc(OC)c(OC)c3)C(=O)N(Cc3ccco3)C1=C[C@H](C1CCCC1)O[C@@H]2C,6,5,/,2,/
Cc1ccc(S(=O)(=O)NN2C(=O)/C(=C/c3ccc(C(=O)O)cc3)SC2=S)cc1,0,22*,15,5,-18
O=C1NC(=S)S/C1=C\c1cc2ccccc2nc1N1CCCCC1,4,0,-13,78*,-33
COc1ccc(-c2c(C)n([O-])c(C)c(C)[n+]2=O)cc1OC,8,2,-3,23*,-2
S=c1[nH]nc(-c2ccc3ccccc3n2)n1-c1ccccc1,7,23*,20,-1,38
Cc1ccc(S(=O)(=O)Nc2cccc3ncccc23)cc1,2,1,4,-5,-21
CCCN1C(=O)c2[nH]nc(-c3ccccc3)c2C1c1ccc(F)cc1 (stereo not drawn),2,22*,/,-1,/
COc1ccc(CNS(=O)(=O)c2cc(Br)ccc2Br)c(OC)c1,-6,-3,/,-1,/
CN(Cc1ccco1)S(=O)(=O)c1cc(F)ccc1CN1C(=O)c2cccnc2C1=O,9,7,5,24*,8
CC(=Nc1ccc(C)cc1)c1sc2ccccc2c1O,2,25*,6,-5,22
COc1ccc2c(c1)Sc1ccc(Cl)cc1N2,-3,12,/,9,/
CN(C)CCNc1ncnc2c1sc1nc(N3CCCC3)c3c(c12)CC(C)(C)OC3,9,-2,1,23*,7
CCc1ccc(NC(=S)/N=C(\N)Nc2nc(C)c3cc(CC)ccc3n2)cc1,5,-3,0,4,-4
CC1CCN(c2ccc(S(=O)(=O)N3CCC(C)CC3)cc2N)CC1,-6,-3,2,0,-6
CC1CC(C)CN(c2ccc(NS(=O)(=O)c3ccccc3)cc2C(=O)O)C1 (stereo not drawn),4,3,-15,2,-5
Cc1[nH]c2ccccc2c1/C=N\NC(=O)CNc1ccc2c(c1)OCO2,-10,18,14,-8,40
c1ccc(-c2cc(NCCN3CCCCC3)c3ccccc3n2)cc1,13,-3,-4,21*,-3
O=C1CC(N2CCN(c3ccc(Cl)c(Cl)c3)CC2)C(=O)N1 (stereo not drawn),-2,1,-4,-3,0
CCCc1nc2ccc(C)cn2c1Cc1ccccc1OC,10,3,/,22*,/
CC(=O)Nc1ccc2c(O)cc(S(=O)(=O)O)cc2c1,1,6,/,2,26
COc1ccc(CCC(=O)Nc2cc(Cl)ccc2OC)cc1,-2,4,-3,1,-13
SMILES,MBD2 inh,PRMT1 inh,PfM18AAP inh,UHRF1 MBD2 ctr,PfG6PD inh
CN(C)c1ccc(N/C=C/C(=O)c2ccco2)cc1,-4,21*,21,6,26
O=C(Nc1nc(-c2ccc(Br)cc2)cs1)c1cccnc1,-5,4,-4,4,0
COc1ccc(CN2CCNC(=O)C2CC(=O)N2CCCN(C(C)=O)CC2)cc1OC (stereo not drawn),0,2,5,-2,-1
Cc1cc(=O)[nH]c(SCC(=O)Nc2nc3ccccc3s2)n1,1,21*,-3,-1,-1
Cc1ccccc1CSc1nc2[nH]ncc2c(=O)[nH]1,2,3,31*,15,0
CN(C)S(=O)(=O)c1cccc(C(=O)N2CCc3ccccc32)c1,0,-2,4,-1,-1
COc1cc(C(C)=O)ccc1OCc1cn(CC(=O)c2ccc(O)cc2)nn1,7,-2,/,21*,2
COC(=O)c1cc(C(C)c2c[nH]c3ccccc23)n2ccccc12 (stereo not drawn),1,2,/,-1,/
CN(C)c1cccc(C(=O)OCc2cc(=O)oc3cc(O)ccc23)c1,8,2,11,24*,-4
COc1ccccc1N/N=C/c1ccc2c(c1)OCO2,5,5,31*,1,15
CC1(C)CC(C(N)=S)CCO1 (stereo not drawn),-6,-1,-4,0,-3
CCOc1ccc(NC(=O)COc2ccc(-n3cnnn3)cc2)cc1,-6,2,/,-1,11
Clc1ccc(OCCOc2ccc(Br)nc2Br)c(Cl)c1,-3,-3,/,0,/
CCOC(=O)C1C(=O)NC(SC)=C(C#N)C1c1ccccc1F (stereo not drawn),4,0,5,0,0
CCNC1=C(Cl)C(=O)c2ccccc2C1=O,-23,-3,8,-24,-105
COc1ccc(OC)c(CCNC(=O)C2CCN(c3ncnc4c3nc3n4CCCCC3)CC2)c1,0,-3,2,26*,-28
Cc1cccc2c3c([nH]c12)CCN(C)C3,1,-3,29*,1,2
COC(=O)CC1NCCc2cc(OC)c(OC)cc21 (stereo not drawn),0,5,3,33*,9
Oc1ccc(C2CNCc3sccc32)cc1O (stereo not drawn),-5,46*,/,-3,28
Cc1ccc(NC(=O)CSc2ncnc3ccccc23)cc1S(=O)(=O)N1CCCCC1,0,23*,-1,5,5
O=C(O)c1cc(NC(=O)c2ccc(Cl)c([N+](=O)[O-])c2)cc(C(=O)O)c1,2,1,5,3,5
Cc1ccc2nc(-c3ccc(Cl)cc3)c(Cc3ccsc3)n2c1,-2,4,/,15,/
Cc1cc(SCC(=O)c2ccccc2)nc(=O)[nH]1,2,25*,6,-1,35
COc1ccc2ccccc2c1C1CC(=O)N2CN(C)CSC2=C1C#N (stereo not drawn),-3,20,26,-5,79*
COc1ccc(CN2C(=O)C(CC(=O)NCCN3CCOCC3)CC(C(=O)N(C)C)=C2C)cc1 (stereo not drawn),-5,-5,/,1,-6
O=S1(=O)C=CCN1Cc1cn(Cc2ccc(F)cc2)nn1,-3,-8,/,47*,/
COc1ccccc1N1C(=O)CC(Nc2ccc(N3CCOCC3)cc2)C1=O (stereo not drawn),0,22*,19,1,38
